Many of the other results were omitted from the sample, so hits are more common in it than they were.
GBA mod – Glucocerebrosidase; purified enzyme, resorufin glucoside fluorescence (screen aimed at inhibitors), 20 min; Potency, µM; Lysosomal acid glucosylceramidase (Homo sapiens), P04062; AID 360, 2006; 48,000 tested, 1.1% active; in the data active = potency below about 15 µM;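 note: the screen sought inhibitors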
Target sequence (P04062 whole entry, looked up): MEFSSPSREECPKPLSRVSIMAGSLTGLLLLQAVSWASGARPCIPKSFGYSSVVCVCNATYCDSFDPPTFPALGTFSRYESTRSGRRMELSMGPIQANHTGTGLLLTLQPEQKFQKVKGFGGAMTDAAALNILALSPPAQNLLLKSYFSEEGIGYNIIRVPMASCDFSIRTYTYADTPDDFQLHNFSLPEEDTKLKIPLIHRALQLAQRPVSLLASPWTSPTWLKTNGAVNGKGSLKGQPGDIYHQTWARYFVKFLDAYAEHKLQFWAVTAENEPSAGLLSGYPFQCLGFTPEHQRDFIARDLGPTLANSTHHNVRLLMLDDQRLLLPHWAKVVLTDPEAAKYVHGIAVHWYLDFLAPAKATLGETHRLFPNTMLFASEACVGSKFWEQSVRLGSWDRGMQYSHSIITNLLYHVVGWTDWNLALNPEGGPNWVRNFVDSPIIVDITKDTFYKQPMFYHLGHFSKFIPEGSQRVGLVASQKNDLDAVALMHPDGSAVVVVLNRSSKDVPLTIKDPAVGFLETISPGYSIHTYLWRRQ
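Compounds titrated against 0.2 nM normal enzyme, 30 uM resorufin beta-D-glucopyranoside substrate, citrate/phosphate buffer with taurocholate and tween-20, pH 5.9. Reaction ran 20 min at room temperature; fluorescence (Ex 548/Em 600) gave AC50.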
Of the large screens only hits and unclear results are named; the others gave an inactive call.

COc1ccc(-c2ccc(-c3noc(-c4ccccc4OC)n3)c(OC)n2)cc1	GBA mod 12
CCOc1nc(-c2ccccc2)ccc1-c1noc(-c2ccco2)n1	none
COCc1nc(-c2ccc(-c3ccc(C)cc3)nc2OC)no1	none
CCCS(=O)(=O)N1CCC(C(=O)N2CCc3ccccc3C2)CC1	none
COc1cccc(NC(=O)C2CCN(S(C)(=O)=O)CC2)c1	none
COc1nc(-c2ccc(C)cc2)ccc1-c1noc(-c2cccnc2)n1	GBA mod 12
CC(C)c1ccc(NC(=O)C2CCN(S(C)(=O)=O)CC2)cc1	GBA mod 12
CCOC(=O)N1CCC(NC(=O)CSc2cc(=O)n(C)c3ccc(Cl)cc23)CC1	none
CCOc1ccc(C2C=C(c3ccc(C)cc3)Nc3ncnn32)cc1 (centres undefined)	none
Cc1ccc(-c2cc(C(F)F)nc(NCC3CCCO3)n2)cc1 (centres undefined)	none
CCC(CC)C(=O)Nc1cc(C)cc(C)c1	none
CCOC(=O)C1CCCN(C(=O)C2CCN(S(=O)(=O)c3cccs3)CC2)C1 (centres undefined)	none
CCN(CC)CCCN1C(=O)c2oc3ccccc3c(=O)c2C1c1cc(OC)ccc1OC (centres undefined)	none
COC(=O)c1sccc1NC(=O)c1cc(C)on1	none
Brc1ccc(C2=Nn3c(nnc3-c3ccncc3)SC2)cc1	none
COc1cccc(NC(=O)NCCCN2CCN(c3ccc(F)cc3)CC2)c1	none
CCn1c(SCC(=O)NC(=O)Nc2ccc3c(c2)OCCO3)nnc1-c1cccs1	none
CCCCCn1c(N2CCOCC2)nc2c1c(=O)n(CC(N)=O)c(=O)n2C	none
Cc1cc(C)nc(N2CCC(C(=O)Nc3ccc(Oc4ccccc4)cc3)CC2)n1	none
CCOC(=O)C1=C(C)N=C2SC(CC)C(=O)N2C1c1ccc(OC(C)=O)c(OCC)c1 (centres undefined)	none
COC(=O)c1sccc1NC(=O)c1c(C)noc1C	GBA mod 12
c1ccc(C2=Nn3c(nnc3-c3cc(-c4ccccc4)n[nH]3)SC2)cc1	GBA mod 8.5
CN(C(=O)COC(=O)C1CCN(S(=O)(=O)c2cccs2)CC1)C1CCS(=O)(=O)C1 (centres undefined)	none
O=C(CSc1nc2c(c(=O)[nH]1)CCCC2)Nc1ccc(Cl)cc1F	none
CCOc1nc(C)ccc1-c1noc(-c2ccccc2OC)n1	none
COC(=O)c1ccc(NC(=O)C2CCN(S(C)(=O)=O)CC2)cc1	none
Cc1ccc(S(=O)(=O)N[C@H](C(=O)N2CCC(C(=O)N3CCC[C@H]3C(=O)O)CC2)C(C)C)cc1	none
CC(C)(C)CC(=O)N1CCC(c2nc3c(nnn3Cc3c(F)cccc3Cl)c(=O)[nH]2)CC1	none
Cc1cc(N=Cc2c(O)n(-c3ccc4c(c3)OCO4)c(=O)c3ccccc23)ccn1	GBA mod 11
COc1nc(-c2ccccc2)ccc1-c1noc(-c2ccc(F)cc2)n1	none
CCc1ccc(C2=Nn3c(nnc3-c3cccs3)SC2)cc1	GBA mod 8.2
COc1ccc(-c2ccc(-c3noc(C)n3)c(OC)n2)cc1	none
CS/C(=N\S(=O)(=O)c1cccs1)NC(=O)CSc1nc2ccccc2s1	none
CC1=NCCN1S(=O)(=O)c1cc(Cl)ccc1Cl	none
Cc1cccc(-n2c(O)c(C=Nc3ccc4c(c3)OCO4)c3ccccc3c2=O)n1	none
CCOc1ccc(C2C=C(c3ccc(C)cc3)Nc3nnnn32)cc1 (centres undefined)	none
CC(=O)c1cccc(NC(=O)C2CCN(S(C)(=O)=O)CC2)c1	none
COC(=O)c1sccc1NC(=O)c1ccco1	none
CCOc1nc(-c2ccc(OC)cc2)ccc1-c1noc(C)n1	none
CCn1ncc2c(OCc3ccc(C#N)cc3)cc(C)nc21	none
O=c1c2ccccc2c(/C=N/n2cnnc2)c(O)n1-c1ccccc1	none
Cc1cc(Nc2nc3c(c(=O)n(C)c(=O)n3C)n2C)n(-c2ccccc2)n1	none
O=C(CN1CCOCC1)OCCCC1CCCCC1	none
COc1nc(-c2ccccc2)ccc1-c1noc(-c2ccccc2F)n1	GBA mod 3.8
Cc1nc2scc(-c3ccco3)c2c(=O)n1/N=C/N(C)C	none
C#CCn1cnc2c(cnn2-c2ccc(C)c(C)c2)c1=O	GBA mod 15
Cc1nc2c3cnn(-c4ccc(C)c(C)c4)c3ncn2n1	none
CCOc1cc(C2C(C(=O)N3CCCCC3)=C(C)NC3=C2C(=O)CCC3)cc(Br)c1O (centres undefined)	none
Cc1ccc(S(=O)(=O)N2CCC(C(=O)N3CCC[C@H]3C(=O)NCc3ccco3)CC2)cc1	none
CN(Cc1cccs1)C(=O)COc1ccc(-c2nnco2)cc1	none
COc1ccc(C2=Nn3c(nnc3-c3ccccc3OC)SC2)cc1OC	none
Cc1ccc(-n2ncc3c(=O)n(CC#N)cnc32)cc1C	none
Cc1ccc(-n2ncc3c2ncn2c(-c4ccncc4)nnc32)cc1	none
CCOCCn1c(=O)c2c(nc3n2CCN3c2ccc(CC)cc2)n(C)c1=O	none
COc1cccc(C2c3c(oc4ccc(Cl)cc4c3=O)C(=O)N2c2cc(C)on2)c1OC (centres undefined)	none
CS(=O)(=O)N1CCC(C(=O)Nc2ccc(Oc3ccccc3)cc2)CC1	GBA mod 14
Cc1ccc(NC(=O)COC(=O)c2ccn(C)n2)cc1	none
Cc1noc(C)c1COc1ccc(C(=O)NCc2ccccn2)cc1	none
CCOc1ccc(C2=Nn3c(nnc3-c3ccccc3)SC2)cc1Cl	none
COc1ccc(N(C)S(=O)(=O)c2cccc(C(=O)NC3=NCCS3)c2)cc1	none
O=C(NCc1ccco1)c1cc2sccc2n1Cc1ccccc1	none
COc1cc(-c2nnc3n2N=C(c2ccccc2)CS3)cc(OC)c1OC	none
C=CCn1c(CCC(=O)O)ccc1-c1ccccc1	none
Cc1c(Cl)cccc1N1C(=O)CC(N(O)c2ccccc2)C1=O (centres undefined)	none
CCN(CC)CCCNC(=O)C1CCC(=O)N(c2ccc(OC)cc2)C1c1ccc(F)cc1 (centres undefined)	none
CCc1nnc2c3cnn(-c4ccc(C)c(C)c4)c3ncn12	GBA mod 0.21
Cc1nc(NC2=NCN(CCc3ccccc3)CN2)nc2c(C)cccc12	none
COc1ccc(-c2ccc(-c3noc(-c4cccc(OC)c4)n3)c(OC)n2)cc1	GBA mod 6
COc1cccc(-n2nnnc2SCC(=O)c2cc(OC)ccc2OC)c1	none
Clc1ccc(CSc2nnc(-c3ccccn3)n2Cc2ccco2)c(Cl)c1	none
CCN(CC)S(=O)(=O)c1ccc(C(=O)OCn2nnc3ccccc3c2=O)cc1	none
CN(C)Cc1cc(CCNC(=O)c2ccc(Cl)cc2)ccc1O	none
COc1nc2ccccc2cc1-c1noc(-c2cccnc2)n1	none
COC(=O)C1=C(NC(=O)c2cccc(C)c2)CCS1	none
CC(NC(=O)CSc1ncccn1)c1ccccc1 (centres undefined)	none
CCOc1ccc(C2C=C(c3ccccc3)Nc3nnnn32)cc1 (centres undefined)	GBA mod 3.7
COc1ccccc1-c1noc(-c2cccnc2)n1	none
COc1ccc(-c2ccc(-c3noc(C4CCCCC4)n3)c(OC)n2)cc1	none
CCCc1cc(=O)n2[nH]c(C)cc2n1	none
CC(=O)OC(C(=O)NCc1ccco1)c1ccncc1 (centres undefined)	none
COc1ccc(-c2ccc(-c3noc(-c4ccc(OC)c(OC)c4)n3)c(OC)n2)cc1	none
CN(C(=O)C1CCN(S(=O)(=O)c2cccs2)CC1)C1CCCCC1	GBA mod 13
CCCCNC(=O)Cn1cnc2c(cnn2-c2ccc(C)c(C)c2)c1=O	none
COc1ccc(-n2nc3c(c2NC(=O)c2cc4ccccc4oc2=O)CS(=O)(=O)C3)cc1	none
COc1ccc(-c2ccc(-c3noc(-c4ccccc4C)n3)c(OC)n2)cc1	GBA mod 11
C=CCn1c(SCC(=O)NC(=O)NCc2ccco2)nc2sc(C)c(C)c2c1=O	none
